Experimental findings from PubChem BioAssay (NCATS) are described below.

Assay [1] is described as follows: Quantitative High-Throughput drug screen in 47 multiple myeloma cell lines against the NCATS MIPE library collection: H1112_PLB cell viability assay (AID 1918967; further: nearly all actives have a fitted effect of over 30% in size). In short, it runs like this: (§1)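 We plated 500 myeloma cells per well, pinned in MIPE 4.0 compounds, and incubated for 48 hours at 37C. ATP was then quantified with CellTiter-Glo, with DMSO and media-only wells defining 100% and 0%.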

A short description of assay [2]: Quantitative High-Throughput drug screen in 47 multiple myeloma cell lines against the NCATS MIPE library collection: KMS26_JCRB cell viability assay (AID 1918975). Further: nearly all actives have a fitted effect of over 45% in size. Further: potency means the concentration at half of the fitted maximal effect. The essentials: (§2)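 Inhibition of cell viability is measured here. Each line was plated at 500 cells per well, treated with MIPE 4.0 drugs, kept 48 hours at 37C, then assayed for ATP content by CellTiter-Glo luminescence.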

Assay [3] is described as follows: Quantitative High-Throughput drug screen in 47 multiple myeloma cell lines against the NCATS MIPE library collection: MOLP8_DSMZ cell viability assay (AID 1918977). Further: nearly all actives have a fitted effect of over 45% in size. Further: potency means the concentration at half of the fitted maximal effect. The essentials:
(§3)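 500 cells/well per myeloma line exposed to pinned MIPE 4.0 compounds for 48 h at 37 °C, 5% CO2. Viability read as ATP by CellTiter-Glo luminescence, normalised to DMSO-only (100%) and media-only (0%) wells.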

Assay [4] can be described thus: Quantitative High-Throughput drug screen in 47 multiple myeloma cell lines against the NCATS MIPE library collection: NCIH929_DSMZ cell viability assay (AID 1918978). Further: nearly all actives have a fitted effect of over 35% in size. Further: potency means the concentration at half of the fitted maximal effect. In short, it runs like this:
as §3

Assay [5] is described as follows: Quantitative High-Throughput drug screen in 47 multiple myeloma cell lines against the NCATS MIPE library collection: OCIMY1_PLB cell viability assay (AID 1918979). Further: nearly all actives have a fitted effect of over 35% in size. Further: potency means the concentration at half of the fitted maximal effect. In short, it runs like this:
as §3

Assay [6] in a line: Quantitative High-Throughput drug screen in 47 multiple myeloma cell lines against the NCATS MIPE library collection: MM1S_ATCC cell viability assay (AID 1918980). Further: nearly all actives have a fitted effect of over 45% in size. Further: potency means the concentration at half of the fitted maximal effect. In short, it runs like this:
as §3

Assay [7] is described as follows: Quantitative High-Throughput drug screen in 47 multiple myeloma cell lines against the NCATS MIPE library collection: MM1R_ATCC cell viability assay (AID 1918981). Further: nearly all actives have a fitted effect of over 35% in size. Further: potency means the concentration at half of the fitted maximal effect. The essentials: as §3
Assay [8] in a line: Quantitative High-Throughput drug screen in 47 multiple myeloma cell lines against the NCATS MIPE library collection: LP1_DSMZ cell viability assay (AID 1918982). Further: nearly all actives have a fitted effect of over 35% in size. Further: potency means the concentration at half of the fitted maximal effect. In short, it runs like this: as §3
A short description of assay [9]: Quantitative High-Throughput drug screen in 47 multiple myeloma cell lines against the NCATS MIPE library collection: KMS28PE_JCRB cell viability assay (AID 1918983). Further: nearly all actives have a fitted effect of over 35% in size. Further: potency means the concentration at half of the fitted maximal effect. In short, it runs like this:
as §3

Assay [10] can be described thus: Quantitative High-Throughput drug screen in 47 multiple myeloma cell lines against the NCATS MIPE library collection: L363_DSMZ cell viability assay (AID 1918984). Further: nearly all actives have a fitted effect of over 40% in size. Further: potency means the concentration at half of the fitted maximal effect. The essentials:
as §3

Assay [11] can be described thus: Quantitative High-Throughput drug screen in 47 multiple myeloma cell lines against the NCATS MIPE library collection: KMS34_JCRB cell viability assay (AID 1918985). Further: nearly all actives have a fitted effect of over 40% in size. Further: potency means the concentration at half of the fitted maximal effect. The essentials: as §3
A short description of assay [12]: Quantitative High-Throughput drug screen in 47 multiple myeloma cell lines against the NCATS MIPE library collection: Karpas25_ECACC cell viability assay (AID 1918968). In short, it runs like this: as §1
A short description of assay [13]: Quantitative High-Throughput drug screen in 47 multiple myeloma cell lines against the NCATS MIPE library collection: KMS27_JCRB cell viability assay (AID 1918970). Further: potency means the concentration at half of the fitted maximal effect; nearly all actives have a fitted effect of over 30% in size. In short, it runs like this: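 Luminescent ATP read-out (CellTiter-Glo, 5 min at room temperature) after 48 h compound exposure of 500 KMS27_JCRB cells per well; DMSO wells define full viability and media-only wells zero.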

The nature of assay [14]: Quantitative High-Throughput drug screen in 47 multiple myeloma cell lines against the NCATS MIPE library collection: KMS12PE_JCRB cell viability assay (AID 1918972). Further: nearly all actives have a fitted effect of over 30% in size. Further: potency means the concentration at half of the fitted maximal effect. In short, it runs like this:
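Myeloma cell lines, 500 cells per well, exposed to MIPE 4.0 library compounds for 48 h at 37C, 5% CO2. Viability from ATP by CellTiter-Glo luminescence; normalised to DMSO (100%) and media-only (0%) wells.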

Assay [15] can be described thus: Quantitative High-Throughput drug screen in 47 multiple myeloma cell lines against the NCATS MIPE library collection: KMS20_JCRB cell viability assay (AID 1918973). Further: nearly all actives have a fitted effect of over 45% in size. Further: potency means the concentration at half of the fitted maximal effect. The essentials: as §1
Assay [16] in a line: Quantitative High-Throughput drug screen in 47 multiple myeloma cell lines against the NCATS MIPE library collection: MMM1_PLB cell viability assay (AID 1918976). In short, it runs like this: as §3
Assay [17] in a line: Quantitative High-Throughput drug screen in 47 multiple myeloma cell lines against the NCATS MIPE library collection: KMS12BM_JCRB cell viability assay (AID 1918971). In short, it runs like this: as §2
Assay [18] can be described thus: Quantitative High-Throughput drug screen in 47 multiple myeloma cell lines against the NCATS MIPE library collection: KMS21BM_JCRB cell viability assay (AID 1918974). Further: potency means the concentration at half of the fitted maximal effect. The following applies: ATP luminescence, 48 h; viability: at 45.8 µM (top of the series) unless noted. The essentials:
as §1

Assay [19] can be described thus: Quantitative High-Throughput drug screen in 47 multiple myeloma cell lines against the NCATS MIPE library collection: OCIMY7_PLB cell viability assay (AID 1918987). Further: potency means the concentration at half of the fitted maximal effect; nearly all actives have a fitted effect of over 65% in size. In short, it runs like this: as §3
Assay [20] is described as follows: Quantitative High-Throughput drug screen in 47 multiple myeloma cell lines against the NCATS MIPE library collection: OCIMY5_PLB cell viability assay (AID 1918988). Further: potency means the concentration at half of the fitted maximal effect; nearly all actives have a fitted effect of over 65% in size. In short, it runs like this: as §3

Results filed as inconclusive are left out. The source made the active and inactive calls. The call rests on the fitted dose curve; in most records, active means well fitted curve in the direction sought with a large enough effect; inconclusive means small, poorly fitted or top-dose-only effect, or another doubt; inactive means no such curve, though single readings can be large; an effect the other way counts as inactive or inconclusive.

Turning to `CNC(=O)c1ccc(N2C(=S)N(c3ccc(C#N)c(C(F)(F)F)c3)C(=O)C2(C)C)cc1F`, the Potency entry in assay [1], in assay [2], in [3], in [4], in [5] and in [7] was “inactive” in each case. Further, the Potency entry in assay [8], in assay [9], in [10] and in assay [11] was “inactive” throughout. Moreover, in assay [6], the Potency is 18.7 µM (active).
Regarding `Cn1c(=O)c(F)c(Nc2ccc(I)cc2F)c2c(=O)n(C[C@@H](O)CO)cnc21`, the Potency in assay [12] is 13.2 µM (active); in assay [13], 1.87 µM (active); in assay [14], 18.7 µM (active); in [15] it was 0.0118 µM (active). The Potency entry in [2], in assay [3], in assay [5], in [7], in [8] and in assay [9] was “inactive” each time. For the same compound, the Potency entry in [11] was “inactive”.
With `CC(C)(N)C(=O)N[C@H](COCc1ccccc1)C(=O)N1CCC2(CC1)CN(S(C)(=O)=O)c1ccccc12`, the Potency was 16.6 µM (active) in [12]; 5.26 µM (active) in [13]; 0.0264 µM (active) in [2]; 23.5 µM (active) in [16]; 23.5 µM (active) in [6]; 18.7 µM (active) in assay [7]. In addition, the Potency in assay [8] is 16.6 µM (active); in [9], 18.7 µM (active); in assay [11], 14.8 µM (active). Besides, the Potency result in [14] was “inactive”.
For `Cc1c(CN2CCN(C(=O)C(C)C)CC2)sc2c(N3CCOCC3)nc(-c3cnc(N)nc3)nc12`, the Potency in assay [13] was 0.0187 µM (active); in [17] it was 0.0296 µM (active); in assay [14], 0.296 µM (active); in assay [15], 0.418 µM (active); in assay [18] it was 0.526 µM (active); in assay [2], 0.264 µM (active). Also, the Potency in assay [3] is 0.0372 µM (active); in assay [4] it was 0.0166 µM (active); in assay [6], 0.132 µM (active); in [7], 0.0469 µM (active); in assay [9] it was 0.0662 µM (active); in [10] it was 0.0209 µM (active). Besides, the Potency in [11] is 0.0296 µM (active); in assay [19] it was 1.66 µM (active); in assay [20], 0.0743 µM (active).
As to `CCOc1cc(N2CCC(O)CC2)ccc1Nc1ncc2c(n1)N(C)c1ccccc1C(=O)N2C`, the Potency in assay [12] was 9.35 µM (active); in assay [13] it was 0.187 µM (active); in assay [14], 1.05 µM (active); in assay [18], 0.526 µM (active); in [2] it was 4.18 µM (active); in assay [6] it was 5.26 µM (active). Moreover, the Potency is 16.6 µM (active) in assay [7]; 16.6 µM (active) in [9]; 0.526 µM (active) in assay [10]; 10.5 µM (active) in assay [11]; 6.62 µM (active) in assay [19]; 14.8 µM (active) in assay [20].
`CO[C@@H]1[C@H](N(C)C(=O)c2ccccc2)C[C@H]2O[C@]1(C)n1c3ccccc3c3c4c(c5c6ccccc6n2c5c31)C(=O)NC4`: the Potency in assay [13] was 1.32 µM (active); in [17] it was 9.35 µM (active); in [14], 0.935 µM (active); in assay [15], 1.05 µM (active); in assay [18], 0.166 µM (active); in [2], 3.72 µM (active). Also, the Potency is 2.64 µM (active) in [16]; 1.32 µM (active) in [3]; 0.935 µM (active) in [4]; 5.26 µM (active) in assay [5]; 4.69 µM (active) in [6]; 2.09 µM (active) in assay [7]. In addition, the Potency in assay [9] is 5.26 µM (active); in assay [10], 1.66 µM (active); in assay [11], 1.32 µM (active); in assay [19], 0.235 µM (active); in assay [20], 1.48 µM (active).
Consider `CCCn1c(=O)c2[nH]c(C34CC5CC3C[C@@H](C5)C4)nc2n(CCC)c1=O`, for which the Potency entry in assay [1], in assay [4] and in assay [5] was “inactive” in each case. Besides, the values for the Potency in assay [7], in [8] and in [9] were 11.8 µM (active), 11.8 µM (active) and 20.9 µM (active), respectively.
On to `CCN(CC)CCCC(C)Nc1ccnc2cc(Cl)ccc12` (centres undefined), for which the Potency result in assay [1], in assay [2], in assay [3], in assay [4], in assay [5] and in assay [7] was “inactive” each time. Further, the Potency result in assay [8], in [9] and in [11] was “inactive” in each case. Also, the values for the Potency in assay [14] and in assay [10] were 1.66 µM (active) and 0.935 µM (active), respectively.
`Cn1cc(-c2ccc3nnc(C(F)(F)c4ccc5ncccc5c4)n3n2)cn1`: the Potency in [12] was 18.7 µM (active); in assay [17], 23.5 µM (active); in [14], 20.9 µM (active); in assay [16] it was 5.9 µM (active); in [6] it was 8.33 µM (active); in assay [20], 16.6 µM (active). Also, the Potency entry in assay [15], in assay [4], in assay [5] and in [9] was “inactive” throughout.
`NC(=O)c1ccc(-c2nc(-c3ccc4c(c3)OCCO4)c(-c3ccccn3)[nH]2)cc1`: the Potency entry in [1], in assay [3], in assay [4], in assay [5] and in assay [7] was “inactive” each time. Besides, the Potency in assay [10] is 20.9 µM (active).
Regarding `CC(C[N+](C)(C)C)OC(N)=O` (centres undefined), the Potency entry in assay [1], in assay [14], in assay [2], in assay [3], in assay [4] and in assay [5] was “inactive” in each case. Besides, the Potency entry in assay [6], in [7] and in assay [8] was “inactive” in each case. In [20], the Potency was 16.6 µM (active).
Regarding `COc1ccc(-c2c(-c3ccc(O)cc3O)n[nH]c2C)cc1`, the Potency in [12] was 27 µM (active); in assay [17], 27 µM (active); in assay [4], 19.1 µM (active); in [7] it was 38.2 µM (active). In addition, the Potency entry in assay [5], in [6], in [9] and in [11] was “inactive” throughout.
In the case of `Cc1cnc(Nc2ccc(OCCN3CCCC3)cc2)nc1Nc1cccc(S(=O)(=O)NC(C)(C)C)c1`, the Potency result in [1], in assay [2], in [4], in assay [5], in assay [7] and in assay [8] was “inactive” each time. In addition, the Potency in assay [10] was 0.296 µM (active).
